Reporter increase data for 96 compounds are collected here from PubChem BioAssay AID1321 (The Scripps Research Institute Molecular Screening Center, 2008).

Structures are written as SMILES. Several values for one entry are separate records, joined by “and”; a condition that tells them apart may be missing. Equal entries are not always repeated. The campaign covered roughly 220,000 compounds. About 2,600 (1.2%) were called active. The sample holds actives, similar compounds and a random draw of the others, so the mix is not that of the screen. Unmarked numbers belong to inactive results.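 The calls were made as follows: active = activation above the mean of all tested compounds plus 3 SD, set per screening run (cut at about 8.8% in these data); inactive = the rest.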

This experiment concerns the target Wee1-like protein kinase (Homo sapiens) (UniProt P30291). The experiment in a line: Wee1 degradation inhibitors, primary screen, cell-based, HeLa, Wee1K328M-luciferase, luminescence (AID 1321).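 Also: cells exposed to compound for 20 h before luminescence read; 0% = DMSO alone and 100% = MG132 at 30 µM.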 Conditions: HeLa Luc-Wee1K328M stability, at 5 µM, hits give high values, 100% = proteasome inhibitor MG132 effect.
For the compound `Cc1nnc(SCC(=O)N2c3ccccc3C(C)(c3ccc(Cl)cc3)CC2(C)C)s1` (stereo unspecified), the reporter increase is 11.3% (active). Under `O=C(COc1ccccc1)N1CCN=C1SCc1cccc(F)c1` stands -0.6%; under `CN(C)S(=O)(=O)c1cc(NC(=O)CN2C(=O)NC3(CCCc4ccccc43)C2=O)ccc1Cl` (stereo unspecified), -2.38%; under `CN(c1cccc(NC(=O)Nc2ccc(Cl)cc2)c1)S(C)(=O)=O`, 4.1%. For `O=S(=O)(NCc1ccccn1)c1ccc(F)cc1` the value was -3.61%; for `COCC1CCCN(Cc2nc(-c3ccc4c(c3)OCO4)no2)C1` (stereo unspecified), 9.73% (active). Under `CCOc1ccccc1C1C(C(=O)OC)=CN(C)C=C1C(=O)OC` stands -2.5%; under `CC(=O)Nc1ccc(S(=O)(=O)NC(C)C(=O)OCC(=O)NC2CCCC2)cc1` (stereo unspecified), 11.2% (active); under `Cc1cccc(N2CCN(Cc3nc(C4CC4)no3)CC2)n1`, -3.23%. Regarding `COc1ccccc1Nc1nc(N)nc(CSC(=S)N2CCOCC2)n1`, the reporter increase was -0.95%. Under `Cc1ccc2nc3n(c(=O)c2c1)CCC3` stands 12.8% (active); under `FC(F)(F)Oc1ccc(-c2cn3cccnc3n2)cc1`, -1.79%; under `COc1cccc(-c2nc3cc(C)ccc3o2)c1`, 1.41%. Consider `COc1ccc(-c2nnco2)cc1OC`, for which the reporter increase was -2.71%. Take `CN(CC(=O)Nc1cccc(F)c1)CC(=O)Nc1cccc([N+](=O)[O-])c1`: the reporter increase was 3.36%.

With `Cc1csc(/N=C/N(C)C)c1C#N`, the reporter increase was -2.57%. As to `Cc1cc(Nc2ccc(N3CCOCC3)cc2)c2cccc(C)c2n1`, the reporter increase is 1.6%. For `Cc1cc(C)c2c(n1)nn1c(N3CCN(c4cccc(Cl)c4)CC3)cc(C)nc21` the value was 14.1% (active). As to `NS(=O)(=O)c1ccc(NC(=O)COC(=O)c2ccc(Cl)nc2)cc1`, the reporter increase was -1.21%.

Take `COc1ccc(/C=N/NC(=O)CNC(=O)c2ccc(S(=O)(=O)N3CCCC3)cc2)c(OC)c1`: the reporter increase is 0.74%. For the compound `COc1ccc(-c2ccc(OC(=O)NC3CCS(=O)(=O)C3)cc2)cc1` (stereo unspecified), the reporter increase was 9.29% (active). Under `CC(C)n1c(=S)[nH]c2cc(C(F)(F)F)ccc21` stands -2.42%; under `CC(=O)Nc1ccc(NC(=S)NC(=O)/C=C/c2ccccc2)cc1`, -3.02%; under `NC(=O)c1ccc(-c2csnn2)cc1`, -2.32%.

On to `CSc1nc(-c2ccco2)nn1C(=O)c1ccccc1Cl`, for which the reporter increase is -1.69%. As to `CC1(C)CN(c2ccc(-c3ccnc4ncnn34)cc2)C1=O`, the reporter increase was 9.83% (active). Under `S=c1[nH]nc(-c2cccs2)n1/N=C/c1cccs1` stands -2.19%; under `COc1cccc(OCC(=O)Nc2ccccc2C(N)=O)c1`, 0.36%.

In the case of `Cn1cc(S(=O)(=O)NC(c2ccccc2)c2ccccc2)c(=O)n(C)c1=O`, the reporter increase is -2.84%. For `COc1ccc(NC(=O)CCN2C(=O)/C(=C/c3ccc4c(c3)OCO4)SC2=S)cc1` the value was 0.36%. Under `COc1ccc(-n2ncc3c(N4CCc5ccccc54)ncnc32)cc1` stands 8.86% (active). For `CCn1nc(C(=O)OCC(=O)N2c3ccccc3CC2C)c2ccccc2c1=O` (stereo unspecified) the value was -0.36%; for `CC1(C)CC(CNCCC(c2ccc(F)cc2)c2ccco2)CCO1` (stereo unspecified), -2.08%; for `COc1cc(OC)cc(C(=O)NC(=S)N2CCN(c3ccc(C(F)(F)F)cc3[N+](=O)[O-])CC2)c1`, 12.2% (active). On to `CN(C(=O)COC(=O)c1cc(-c2ccco2)nc2ccccc12)C1CCS(=O)(=O)C1` (stereo unspecified), for which the reporter increase was -1.15%.

Consider `C/C(=N\Nc1cccc(C(=O)O)c1)c1ccc2c(c1)Nc1ccccc1S2`, for which the reporter increase is 2.58%.

`O=S(=O)(Nc1ncccn1)c1ccc(NS(=O)(=O)c2cccc(Cl)c2Cl)cc1`: the reporter increase was 9.1% (active). In the case of `CCCC1CCC(=NNC(=S)NCCc2ccccc2)CC1` (stereo unspecified), the reporter increase was -0.9%.

Take `Cc1nc2cc(NC(=O)NC3CC3)ccc2n1C`: the reporter increase is 12.8% (active). Under `Cc1nnc(C)c2c(C)n(N)c(C)c12` stands 3.05%; under `Cc1[nH]c2ccccc2c1SCC(=O)Nc1nccs1`, -4.02%. For `CC(=O)Nc1cccc([N+](=O)[O-])c1` the value was 1.71%.

For the compound `O=[N+]([O-])C(=c1ccc2c(c1)N1C3=C(CCCC3)CC3CCCCC31N=2)[N+](=O)[O-]` (stereo unspecified), the reporter increase was -2.36%. `Cc1onc(NC(=O)c2ccc([N+](=O)[O-])o2)c1Br`: the reporter increase was 0.61%. Under `Cc1ccc(N2CCN(S(=O)(=O)N(C)C)CC2)cc1Cl` stands 13.4% (active); under `COC(=O)c1sc(NC(=S)NC(=O)c2ccc(C)cc2)nc1C`, -0.57%. Under `COc1ccc(C(=O)N/N=C(\C)CC(=O)Nc2ccc(Cl)cn2)cc1` stands 0.12%; under `Cc1ccc(C(=O)N/N=C\c2cc(Br)c(Br)o2)cn1`, 1.9%. For the compound `Fc1ccc(COc2ccc(-c3nnco3)cc2)cc1`, the reporter increase is 16.2% (active). Under `Cc1ccc(-c2c[n+](=O)c3c(n2[O-])CCC3)cc1` stands -1.07%; under `CC1CCC(NC(=O)c2ccc(N3CCCC3=O)cc2)CC1` (stereo unspecified), 0.06%; under `CC(NC(=O)C(C)(C)C)C(c1cccs1)N1CCN(Cc2ccccc2)CC1` (stereo unspecified), -2.56%. Under `Cc1nnc(CN(C)Cc2cn[nH]c2-c2ccc(-c3ccccc3)cc2)o1` stands 10.8% (active); under `CC(=O)N1CCC(N(C(=O)Nc2ccc(Cl)cc2)C(C)C)CC1`, -1.37%; under `CCN(CC)CCNCC(=O)Nc1ccc(Oc2ccccc2)cc1`, 2.79%. Under `O=C(c1cc(COc2c(F)cccc2F)on1)N1CCSCC1` stands -0.41%. Take `O=C(O)Cc1csc(-c2cccc(Oc3ccccc3)c2)n1`: the reporter increase is 3.33% and -2.75%. Under `Cc1nc(-c2ccccc2)sc1-c1nnc(C2CC2)o1` stands -1.78%; under `CCOc1ccc(N2C(=O)CC(N(CCc3ccc(OC)c(OC)c3)C(=S)Nc3ccccc3)C2=O)cc1` (stereo unspecified), 10.8% (active). For `CN1CCN(c2ccc(CNS(=O)(=O)c3cccc(F)c3)cc2)CC1` the value was -0.49%; for `CN1CCN(C(=O)CCc2nc(-c3ccc(Cl)cc3)no2)CC1`, 2.75%.

Turning to `O=S(=O)(c1ccccc1)N1CN(Cc2ccc(F)cc2)c2nc3ccccc3nc21`, the reporter increase was 2.39%. In the case of `CCOC(=O)C1CCN(C(=O)C2CCN(S(=O)(=O)c3c(C)noc3C)CC2)CC1`, the reporter increase was -0.61%. `N/C(=N\OC(=O)c1cc(-c2ccccc2)nc2ccccc12)c1ccncc1`: the reporter increase was 2.66%. Under `COc1ccc(NC(=O)c2cn(-c3ccccc3)nc2SC)cc1` stands -2.29%. Under `NC(=S)N/N=C/c1coc2cc(Cl)ccc2c1=O` stands 7.29%. Under `O=S(=O)(NCc1cccnc1)c1ccc(Br)s1` stands 3.49%.

As to `CC(=O)Cn1ncc(N2CCOCC2)c(Br)c1=O`, the reporter increase is 1.92%. With `Cc1ccc(Cl)c(OCC(=O)NN2CCN(C)CC2)c1`, the reporter increase is -4.89%.

On to `O=C(CSc1ccccc1F)NC1CCS(=O)(=O)C1` (stereo unspecified), for which the reporter increase was 12.3% (active). For `CC(Sc1nnnn1C1CCCCC1)C(=O)O` (stereo unspecified) the value was -1.64%. For `C/C(=N\NC(=S)Nc1ccc(C)cc1)c1cc2ccccc2o1` the value was 5.15%. For `Oc1ccc(-c2nnc(Nc3ccccc3)c3ccccc23)cc1` the value was -2.97%.

As for `COc1ccc(-c2csc(NC3OC(=O)c4ccccc43)n2)cc1` (stereo unspecified), the reporter increase is 1.6%. Under `O=C(CCS(=O)(=O)c1ccccc1Cl)Nc1ccc(S(=O)(=O)Nc2ncccn2)cc1` stands -2.3%; under `CC(=O)c1cc(C#N)c(SCC(=O)C(C)(C)C)nc1C`, 0.58%. `O=C(Cn1cnc2ccccc2c1=O)Nc1cccc(S(=O)(=O)N2CCCCC2)c1`: the reporter increase was -0.22%.

Consider `CC(=O)c1ccc(NC(=O)C2CC(=O)Nc3nc4ccccc4n32)cc1` (stereo unspecified), for which the reporter increase is 11.6% (active). For `CC(=O)Nc1ccc(S(=O)(=O)Nc2nc(-c3ccc(C(C)(C)C)cc3)cs2)cc1` the value was 3.64%; for `COc1cccc(/C=N\Nc2nncc(-c3ccccc3)n2)c1`, 0.25%.

Turning to `CSc1nc2sc3c(c2c(=O)[nH]1)CCc1ccccc1-3`, the reporter increase was -0.01%. For `O=S(=O)(/N=C(/Nc1ccccn1)c1ccccc1)c1ccc(Cl)cc1` the value was -2.13%. Under `Cc1cccc(C(=O)NC(=S)N2CCN(c3ccc([N+](=O)[O-])cc3)CC2)c1` stands -1.67%.

For `COc1c(C=O)c(CCN(C)C(=O)c2ccc(F)cc2)cc2c1OCO2`, the reporter increase is 0.06%. With `O=C(c1c(Cl)cccc1Cl)N1CCN(c2cccc3[nH]ccc23)CC1`, the reporter increase was 0.73%. For `COc1ccc(-c2noc(CN(C)S(=O)(=O)c3ccc(C)cc3)n2)cc1` the value was -2.95%; for `OCC1(Cc2ccccc2)CCN(Cc2cc3ccccc3o2)CC1`, -0.66%; for `CC(C)(C)c1ccc(C(=O)NCc2nnc(SCC(=O)N3CCCc4ccccc43)n2-c2ccccc2)cc1`, 9.34% (active).

Regarding `COc1ccc(Br)cc1/C=N/NC(=O)c1cccc(S(=O)(=O)N2CCOCC2)c1`, the reporter increase is 8.21%. As to `O=C1N=C(N2CCc3ccccc3C2)S/C1=C\c1ccc(O)cc1`, the reporter increase was -2.98%. For `Cc1ccc(S/C(=N\S(=O)(=O)c2ccc(Cl)cc2)c2ccccc2)cc1` the value was 0.58%; for `O=C(O)c1cccnc1Sc1ncnc2sc3c(c12)CCC3`, -1.76%. Turning to `COC(=O)/C=C(\Oc1ccccc1)C1(O)CCCCC1`, the reporter increase was -1.22%. Consider `Cc1cccc(NC(=O)/C=C/c2ccc3c(c2)OCO3)n1`, for which the reporter increase was 9.34% (active). For `c1c2c(cc3sc(N4CCCCC4)nc13)OCCO2` the value was -3.23%; for `O=[N+]([O-])/C=C1\CCCCCN1`, -2.66%.
